Among the data in PubChem BioAssay (EPA / NIEHS) are outcome and AC50 values, retold here.

Read-out in experiment [1]: Urokinase-type plasminogen activator receptor (uPAR), PLAUR (gene 5329)
Put plainly: BSK_BE3C_uPAR: BioMAP Diversity Plus: BE3C Assay for Urokinase-type plasminogen activator receptor (uPAR) Biomarker Activity (AID 2283039).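 Also: uPAR protein level measured by ELISA on the cells; cells exposed to compound for one day before measurement.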 As to conditions: primary human bronchial epithelial cells; actives raise or lower the signal. The method, boiled down: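 ELISA readout of uPAR on human lung primary bronchial epithelial cells, 24 h post-dosing. Bidirectional curve fit relative to DMSO vehicle baseline; gain or loss of signal both scored.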

Read-out in experiment [2]: Interleukin-6 (IL6), IL6 (gene 3569)
Put plainly: BSK_CASM3C_IL6: BioMAP Diversity Plus: CASM3C Assay for Interleukin-6 (IL6) Biomarker Activity for (AID 2283040). As to conditions: primary human coronary artery smooth muscle cells; actives raise or lower the signal.

Read-out in experiment [3]: Tissue plasminogen activator (tPA), PLAT (gene 5327)
The experiment in a line: BSK_BE3C_tPA: BioMAP Diversity Plus: BE3C Assay for Tissue plasminogen activator (tPA) Biomarker Activity (AID 2283041).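 Also: tPA level quantified by ELISA one day after compound addition.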 As to conditions: primary human bronchial epithelial cells; actives raise or lower the signal. The method, boiled down:
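ELISA read-out of tPA on human primary bronchial epithelial cells, 24 h post-dosing; bidirectional fit vs DMSO negative control/baseline.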

Read-out in experiment [4]: Interleukin-8 (IL8), CXCL8 (gene 3576)
The experiment in a line: BSK_CASM3C_IL8: BioMAP Diversity Plus: CASM3C Assay for Interleukin-8 (IL8) Biomarker Activity (AID 2283042).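 Also: IL-8 protein level quantified by ELISA.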 As to conditions: primary human coronary artery smooth muscle cells; actives raise or lower the signal.

Read-out in experiment [5]: Human Leukocyte Antigen - DR isotype (HLADR), HLA-DRA (gene 3122)
The experiment in a line: BSK_CASM3C_HLADR: BioMAP Diversity Plus: CASM3C Assay for Human Leukocyte Antigen - DR isotype (HLADR) Biomarker Activity (AID 2283043).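 Also: cell-surface HLA-DR protein level quantified by ELISA.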 Conditions: primary human coronary artery smooth muscle cells; actives raise or lower the signal.

Read-out in experiment [6]: Macrophage colony-stimulating factor (MCSF), CSF1 (gene 1435)
Put plainly: BSK_CASM3C_MCSF: BioMAP Diversity Plus: CASM3C Assay for Macrophage colony-stimulating factor (MCSF) Biomarker Activity (AID 2283044).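 Also: M-CSF protein amount quantified by ELISA after 24 h exposure.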 As to conditions: primary human coronary artery smooth muscle cells; actives raise or lower the signal.

Read-out in experiment [7]: Low-density lipoprotein receptor (LDLR), LDLR (gene 3949)
Put plainly: BSK_CASM3C_LDLR: BioMAP Diversity Plus: CASM3C Assay for Low-density lipoprotein receptor (LDLR) Biomarker Activity (AID 2283045).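 Also: LDLR protein level on the cell surface quantified by ELISA.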 Conditions: primary human coronary artery smooth muscle cells; actives raise or lower the signal.

Read-out in experiment [8]: Monocyte Chemoattractant Protein-1 (MCP1), CCL2 (gene 6347)
Put plainly: BSK_CASM3C_MCP1: BioMAP Diversity Plus: CASM3C Assay for Monocyte Chemoattractant Protein-1 (MCP1) Biomarker Activity (AID 2283046).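 Also: MCP-1 level quantified by ELISA 24 h after dosing.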 As to conditions: primary human coronary artery smooth muscle cells; actives raise or lower the signal.

Experiment [9] in a line: BSK_CASM3C_Proliferation: Cell Proliferation Assessment in the BioMAP Diversity Plus: CASM3C Assay (AID 2283047).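 Also: sulforhodamine B total protein stain as relative cell number at 560 nm; sub-confluent cells exposed 48 h before staining; fitted both ways against DMSO so gain or loss of cell number.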 Conditions: primary human coronary artery smooth muscle cells.
Read-out in experiment [10]: Monokine induced gamma interferon (MIG), CXCL9 (gene 4283)
Put plainly: BSK_CASM3C_MIG: BioMAP Diversity Plus: CASM3C Assay for Monokine induced gamma interferon (MIG) Biomarker Activity (AID 2283048).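 Also: MIG protein level measured by ELISA.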 As to conditions: primary human coronary artery smooth muscle cells; actives raise or lower the signal.

Read-out in experiment [11]: serum amyloid A (SAA), SAA1 (gene 6288)
The experiment in a line: BSK_CASM3C_SAA: BioMAP Diversity Plus: CASM3C Assay for serum amyloid A (SAA) Biomarker Activity (AID 2283049).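 Also: SAA protein level quantified by ELISA.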 As to conditions: primary human coronary artery smooth muscle cells; actives raise or lower the signal.

Experiment [12] is described as follows: BSK_CASM3C_SRB: Viability Assessment in the BioMAP Diversity Plus: CASM3C Assay (AID 2283050).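 Also: cells exposed to compound for 24 h.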 Conditions: primary human coronary artery smooth muscle cells.
Read-out in experiment [13]: Thrombomodulin, THBD (gene 7056)
Put plainly: BSK_CASM3C_Thrombomodulin: BioMAP Diversity Plus: CASM3C Assay for Thrombomodulin Biomarker Activity (AID 2283051).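 Also: thrombomodulin protein level measured by ELISA 24 h after dosing.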 Conditions: primary human coronary artery smooth muscle cells; actives raise or lower the signal.

Read-out in experiment [14]: Tissue Factor, F3 (gene 2152)
Put plainly: BSK_CASM3C_TissueFactor: BioMAP Diversity Plus: CASM3C Assay for Tissue Factor Biomarker Activity (AID 2283052).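 Also: cell surface tissue factor protein level read by ELISA.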 As to conditions: primary human coronary artery smooth muscle cells; actives raise or lower the signal.

Read-out in experiment [15]: Interferon-gamma inducible Protein 10 (IP10), CXCL10 (gene 3627)
The experiment in a line: BSK_hDFCGF_IP10: BioMAP Diversity Plus: hDFCGF Assay for Interferon-gamma inducible Protein 10 (IP10) Biomarker Activity (AID 2283053). As to conditions: primary human foreskin fibroblasts; actives raise or lower the signal. The method, boiled down:
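ELISA read-out of IP-10 (CXCL10) from primary human skin fibroblasts, 24 h after compound addition. Gain or loss of signal versus DMSO baseline, bidirectional curve fitting.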

Read-out in experiment [16]: Urokinase-type plasminogen activator receptor (uPAR), PLAUR (gene 5329)
Put plainly: BSK_CASM3C_uPAR: BioMAP Diversity Plus: CASM3C Assay for Urokinase-type plasminogen activator receptor (uPAR) Biomarker Activity (AID 2283054).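 Also: cell-surface uPAR protein level quantified by ELISA.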 Conditions: primary human coronary artery smooth muscle cells; actives raise or lower the signal.

Read-out in experiment [17]: Vascular cell adhesion molecule 1 (VCAM1), VCAM1 (gene 7412)
Put plainly: BSK_CASM3C_VCAM1: BioMAP Diversity Plus: CASM3C Assay for Vascular cell adhesion molecule 1 (VCAM1) Biomarker Activity (AID 2283055).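 Also: VCAM-1 protein level quantified by ELISA on the cells.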 Conditions: primary human coronary artery smooth muscle cells; actives raise or lower the signal.

Read-out in experiment [18]: Collagen III, COL3A1 (gene 1281)
Put plainly: BSK_hDFCGF_CollagenIII: BioMAP Diversity Plus: hDFCGF Assay for Collagen III Biomarker Activity (AID 2283056). As to conditions: primary human foreskin fibroblasts; actives raise or lower the signal. The method, boiled down: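 Human foreskin fibroblast primary cultures sampled 24 h after dosing; Collagen III quantified by ELISA. Signal fitted bidirectionally against DMSO baseline.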

Read-out in experiment [19]: Epidermal growth factor receptor (EGFR), EGFR (gene 1956)
The experiment in a line: BSK_hDFCGF_EGFR: BioMAP Diversity Plus: hDFCGF Assay for Epidermal growth factor receptor (EGFR) Biomarker Activity (AID 2283057). Conditions: primary human foreskin fibroblasts; actives raise or lower the signal. In a few lines: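 ELISA readout of EGFR on human dermal fibroblasts (primary foreskin cells), 24 h post-dosing; bidirectional curve fit vs DMSO baseline, gain or loss of signal scored.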

Read-out in experiment [20]: Interleukin-8 (IL8), CXCL8 (gene 3576)
The experiment in a line: BSK_hDFCGF_IL8: BioMAP Diversity Plus: hDFCGF Assay for Interleukin-8 (IL8) Biomarker Activity (AID 2283058). As to conditions: primary human foreskin fibroblasts; actives raise or lower the signal. The method, boiled down:
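Primary human foreskin fibroblasts (hDFCGF system) dosed with chemical; IL-8 measured by ELISA 24 hours later. Bidirectional curve fitting relative to DMSO baseline; cytotoxicity tracked in parallel cultures by SRB total protein staining.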

The source made the active and inactive calls. The calls were made as follows: active = hit-call score of the fitted dose curve at least 0.9, where 1 is the maximum; inactive = score below 0.9.

For `COC(=O)N(C(=O)N1CO[C@@]2(C(=O)OC)Cc3cc(Cl)ccc3C2=N1)c1ccc(OC(F)(F)F)cc1`, the result in experiment [1], in experiment [2], in [3], in experiment [4], in experiment [5] and in experiment [6] was inactive. Further, the outcome in experiment [7], in experiment [8], in experiment [10], in experiment [11], in experiment [12] and in experiment [13] was inactive. Besides, the outcome in experiment [14], in experiment [16], in experiment [17], in experiment [18], in experiment [19] and in [20] was inactive. Besides, the AC50 – broadly, the midpoint of the concentration-response curve, whichever way the signal moves – was 12.4 µM (active) in experiment [9] and 13.5 µM (active) in experiment [15].

As to `CCNP(=S)(OC)O/C(C)=C/C(=O)OC(C)C` (stereo not given), the result in experiment [1], in [2], in experiment [3], in [4], in experiment [5] and in experiment [6] was inactive. The outcome in experiment [7], in experiment [8], in experiment [9], in experiment [10], in experiment [11] and in experiment [12] was inactive. Further, the outcome in experiment [13], in experiment [14], in experiment [15], in [16], in experiment [17] and in [18] was inactive. For the same compound, the outcome in experiment [19] and in [20] was inactive.

Regarding `CCOP(=S)(OCC)Oc1nc(Cl)n(C(C)C)n1`, the result in experiment [1], in experiment [2], in experiment [3], in experiment [4], in experiment [5] and in experiment [6] was inactive. Also, the outcome in experiment [7], in experiment [8], in [9], in [10], in experiment [11] and in experiment [12] was inactive. Further, the result in [13], in experiment [14], in experiment [16], in experiment [17], in experiment [18] and in experiment [19] was inactive. For the same compound, in experiment [20], the result was inactive. The AC50 in experiment [15] is 26.7 µM (active).

In the case of `CNC(=O)Oc1cccc2ccccc12`, the result in [1], in experiment [2], in experiment [3], in [4], in [5] and in experiment [6] was inactive. Besides, the result in experiment [7], in [8], in experiment [10], in experiment [11], in experiment [12] and in experiment [13] was inactive. Also, the result in experiment [14], in experiment [15], in experiment [16], in [17], in experiment [18] and in [19] was inactive. For the same compound, the result in experiment [20] was inactive. Moreover, the AC50 in [9] is 26.2 µM (active).

As to `Cc1nc(N(C)C)nc(OC(=O)N(C)C)c1C`, the outcome in [1], in experiment [2], in experiment [3], in experiment [4], in experiment [5] and in experiment [6] was inactive. Besides, the outcome in experiment [7], in experiment [8], in experiment [9], in experiment [10], in experiment [11] and in [12] was inactive. Besides, the result in experiment [13], in experiment [14], in experiment [15], in experiment [16], in experiment [17] and in experiment [18] was inactive. The outcome in experiment [19] and in experiment [20] was inactive.

Regarding `CCCCC(C#N)(Cn1cncn1)c1ccc(Cl)cc1` (stereo not given), the outcome in experiment [1], in experiment [2], in [3], in experiment [4], in experiment [5] and in experiment [6] was inactive. Also, the result in [7], in experiment [8], in experiment [9], in experiment [10], in [11] and in experiment [12] was inactive. For the same compound, the outcome in experiment [13], in [14], in experiment [15], in [17], in experiment [18] and in experiment [19] was inactive. In experiment [20], the result was inactive. In addition, in experiment [16], the AC50 is 1.12 µM (active).
